Screening results: PubChem, National Center for Advancing Translational Sciences (NCATS)
Rows were chosen to be rich in hits. Some 6% of all compounds tested hit in one or more screens of this group.
D1 antag: antagonists of human D1 dopamine receptor; P21728; HEK293 TREx D1 cells, calcium flux, dopamine EC80; hits give low values; activity change, negative = inhibition, % at 10 µM; 360,000 compounds, 3.2% hits; in the data active means activity change below about -30%; further: on the % scale 0 is the no-effect control and ±100 the full control effect
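HEK293 T-REx cells expressing inducible, force-coupled D1 receptor; no-wash Ca dye, 30–90 min RT. Cmpd → 180 s read at 1 Hz → EC80 DA → 180 s read.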
Chronic BCR inh: chronic active BCR signaling inhibition; AID 493014; 340,000 compounds, 0.05% hits; ABC-DLBCL IkBa-CBG/CBR reporter, luminescence ratio, 4 h; Potency, µM (series often up to 46.1 µM), inactives show at the top dose activity change, negative = inhibition, actives largely listed as inhibitors; active means well fitted inhibition curve with a large enough effect in the signal ratio, with a control signal flat, not every such curve was filed as active; inconclusive means small, poorly fitted or top-dose-only effect, or effect the other way, or a change in a side signal; the % refers to the signal ratio;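 further: potency means the concentration at half of the fitted maximal effect; plate controls were basal doxycycline-induced cells for no effect and cells given 10 µM MG132 for full effect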
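Concentration-response series (up to 46 uM) were applied to TMD8 dual-reporter cells for 4 h at 37C with doxycycline. Green/red ratio, after filter-overlap correction, defined %Activity; red signal alone was normalised to basal cells and zero luminescence.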
DRD3 agonist: D3 dopamine receptor (human) agonism. AID 652048. P35462. 410,000 compounds, 0.58% hits. D3R DiscoveRx beta-arrestin cells, luminescence, 90 min. max activation, %; in the data active means max activation above about 30%; further: 0% is about no effect
Target sequence (P35462 whole entry, looked up): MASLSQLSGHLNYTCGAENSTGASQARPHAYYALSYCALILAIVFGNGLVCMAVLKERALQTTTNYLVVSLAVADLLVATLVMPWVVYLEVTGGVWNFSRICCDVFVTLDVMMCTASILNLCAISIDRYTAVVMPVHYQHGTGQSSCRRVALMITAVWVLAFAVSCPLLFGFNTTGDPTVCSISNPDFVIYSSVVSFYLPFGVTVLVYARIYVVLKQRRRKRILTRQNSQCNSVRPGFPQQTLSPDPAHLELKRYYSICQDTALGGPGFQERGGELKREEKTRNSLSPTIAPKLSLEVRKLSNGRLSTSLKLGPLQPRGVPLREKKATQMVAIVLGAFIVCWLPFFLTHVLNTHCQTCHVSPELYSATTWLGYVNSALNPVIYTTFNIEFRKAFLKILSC
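Agonist mode: compounds and dopamine controls were applied to plated cells for 90 min at 37 degrees C after an overnight attachment at 1500 cells/well. Luminescent read-out followed 30 - 60 minutes at room temperature with DiscoveRx detection reagent.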
D1 potentiator: human D1 dopamine receptor positive modulation | HEK293 TREx D1 cells, calcium flux, dopamine EC20 potentiation | AID 504651 | P21728 | 360,000 compounds, 0.036% hits | potentiation, % at 10 µM; in the data active means potentiation above about 30%; further: 0% is about no effect
D1 ag: human D1 receptor agonism | P21728 | HEK293 T-REx D1 cells, calcium flux, agonist mode | activation, % at 2 µM | 360,000 compounds, 1% hits | AID 504660; in the data active means activation above about 30%; further: 0% is about no effect
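Inducible HEK293 T-REx D1 cells, force-coupled to calcium signalling, were plated at 4000 cells/well with tetracycline and held overnight at 30 C. After no-wash calcium dye loading, compound-evoked calcium rise over 180 s flagged agonists.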
DRD3 antagonist: D3 dopamine receptor (human) antagonism; D3R cells, DiscoveRx beta-arrestin luminescence, antagonist mode; hits give low values; P35462; 360,000 compounds, 2.5% hits; max response, negative = inhibition, %; in the data active means max response below about -50%; inconclusive means no clear call, values can overlap the other calls; further: on the % scale 0 is the no-effect control and ±100 the full control effect
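Cells plated overnight at 1500 cells/well, then exposed to library compounds with dopamine controls for 90 minutes at 37 degrees C. DiscoveRx reagent added for 30–60 minutes at room temperature; luminescence read, quantitative HTS format.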
Starred values were filed as active, the others as inactive; ? = inconclusive; / = no result given.

SMILES | D1 antag | Chronic BCR inh | DRD3 agonist | D1 potentiator | D1 ag | DRD3 antagonist
COc1ccccc1N1CCN(C(CNC(=O)C2CCCCC2)c2cccnc2)CC1 (centres undefined) | 0.9 | 8.2% | -13.9 | 0.1 | 3.9 | -70.5*
Cc1nnsc1-c1nc2ccccc2n1C(CCc1ccccc1)c1nc2ccccc2[nH]1 (centres undefined) | / | / | -9.5 | / | / | -12.1
O=C(CCC1CCN(Cc2ccccc2)CC1)c1ccc2c(c1)NCCCC2 | / | / | -24.4 | / | / | /
Cc1ccc(C2=NN(CCC(=O)NCCc3cccc(C)c3)C(=O)CC2)cc1 | 4.6 | ? | -3.7 | -5.4 | 1.1 | /
Cc1cc(-c2ccccc2)c2c3c(c(-c4ccccc4)n2n1)c(=O)n(C)c(=O)n3C | -68.3* | -8.1% | -2.2 | -0.5 | 0.6 | -11.3
COC(=O)c1ccc(OCC2c3cc(OC)c(OC)cc3CCN2C(=O)Cc2ccccc2)cc1 (centres undefined) | -1.2 | -0.2% | 6.6 | 1.2 | 1.0 | /
O=C(COc1ccccc1Cl)Nc1ccc(N2CCN(C(=O)c3ccccc3)CC2)cc1 | -52.2* | ? | 25.3 | 2.9 | 1.7 | 64.8
CC(=O)N1CCN(C(=O)c2cc(S(=O)(=O)N(C)Cc3ccccc3)ccc2Cl)CC1 | 5.3 | -2.8% | 4.6 | -4.8 | -0.3 | 13.9
CCN(C(=O)Cn1ncc2c1-c1cc(C)ccc1OC2)c1cc(Cl)ccc1OC | 49.6 | / | 0.7 | 11.1 | -1.3 | /
CC1(C)CC(=O)C=C(NC2=CC3OC(c4ccccc4)OCC3OC2=O)C1 (centres undefined) | 6.3 | ? | -4.4 | -1.2 | 4.6 | -53.7*
COc1ccc(NS(=O)(=O)c2ccc(-c3coc(C)n3)cc2)c(OC)c1 | -32.6* | -6.3% | -2.6 | -7.8 | 8.1 | 12.1
CC(=O)c1cc(F)c(N2CCN(C(=O)c3ccco3)CC2)cc1C | -31.7* | 11.6% | 5.1 | -6.2 | 22.2 | 32.9
O=C(NCCc1c[nH]c2ccccc12)C(=O)NCC1OCCCN1S(=O)(=O)c1ccccc1 (centres undefined) | -20.2 | -0.7% | 1.6 | 0.6 | 2.6 | 23.0
COc1ccccc1C1C=C(c2ccc(F)cc2)Nc2nc(-c3ccc(Cl)cc3)nn21 (centres undefined) | 12.3 | / | 5.3 | 3.1 | 4.9 | /
Cc1nc2cc(-c3ccccc3)nn2c(C)c1CCC(=O)NCc1ccco1 | -31.5* | ? | 4.5 | / | 4.4 | 5.8
Cc1c(C(=O)NCCc2ccc(Cl)cc2)sc2nc3n(c(=O)c12)CCC3 | 10.9 | 2.4% | -0.2 | -5.5 | 1.1 | -17.1
Cc1ccc(CSC(Nc2ccc(F)cc2)=C(C#N)C#N)cc1 | -35.7* | ? | -1.3 | -11.7 | 25.5 | ?
Cc1cccc(-n2c(Cc3ccccc3)nnc2SCc2nc(-c3cccs3)no2)c1 | -21.7 | / | 0.6 | 0.1 | 9.4 | /
CN1CCN(/N=C/c2ccc(OCc3ccccc3)cc2)CC1 | -69.0* | ? | -15.1 | -19.2 | 31.6* | ?
N#Cc1ccccc1S(=O)(=O)NC(=O)[C@H]1O[C@@H](n2cnc3c(N)ncnc32)[C@H](O)[C@@H]1O | / | / | 9.0 | / | / | 14.3
O=C(CN1CCN(Cc2ccccc2F)C1=O)NC1CCCC1 | -30.1* | 8.4% | -10.9 | -2.1 | 10.9 | -13.4
Cc1ccc(-n2ncc3c(N4CCN(Cc5ccccc5)CC4)ncnc32)cc1C | 11.2 | ? | 32.9* | -1.8 | -4.0 | /
O=C(NCCCN1CCCC1=O)c1ccc(OC(F)(F)F)cc1 | -23.9 | 0.8% | 0.9 | -2.5 | 8.3 | 10.0
CC(=O)N1CCC2(CC1)OC(=O)C(C)=C2C(=O)NCc1ccccc1Cl | -20.7 | / | 2.4 | -2.0 | -0.6 | /
O=C(NN1C(=O)NC2(CCCCC2)C1=O)c1ccc(-c2ccc([N+](=O)[O-])cc2)o1 | -2.8 | 11.8% | 1.2 | -4.1 | 3.0 | 0.9
SMILES | D1 antag | Chronic BCR inh | DRD3 agonist | D1 potentiator | D1 ag | DRD3 antagonist
O=c1[nH]c(=O)n([C@H]2CCCO2)cc1F | / | / | -5.6 | / | / | /
Cc1ccc(Cl)cc1N1CCN(C(=O)C2CCN(S(=O)(=O)c3cn(C)cn3)CC2)CC1 | 2.8 | / | 4.3 | 2.0 | -0.4 | /
CCCCOc1ccc(CNC(=O)Cc2ccc(NC(=O)N3CCCCc4ccccc43)cc2)cc1 | -15.5 | / | 1.1 | -1.1 | 5.8 | /
CCCCOC(=O)CSc1nnc(-c2ccc(Cl)cc2Cl)o1 | -28.1 | -0.5% | -2.0 | -2.6 | 4.2 | -51.8*
CCc1nc2c(OCc3ccccc3C)cccn2c1N(C)C(=O)c1ccc(C)cc1 | / | / | 4.5 | / | / | 0.0
CC1Cc2cc(S(=O)(=O)CCC(=O)Nc3ccc(F)cc3)ccc2N1C(=O)C1CC1 (centres undefined) | -5.0 | / | 8.3 | -1.6 | -0.3 | /
CCN(CC)C(=O)CC(c1cc(OC)c(OC)c(OC)c1)c1c(OC)cc(OC)c2c(-c3ccccc3)cc(=O)oc12 (centres undefined) | -100.4* | -12.8% | -6.9 | -9.4 | 1.7 | -25.9
CC[C@@]12C(=O)N(c3ccc(OC)cc3)C(=O)N1[C@H](c1ccc(Cl)cc1)[C@@H]1C(=O)N(C3CCCCC3)C(=O)[C@@H]12 | -0.1 | -1.1% | -40.7 | -1.1 | 4.5 | -56.8*
CC(C)(C)c1ccc(C(=O)N2CCN(C(=O)c3ccco3)CC2)cc1 | -30.1* | 2.8% | 4.9 | -2.8 | 5.1 | 12.1
CN1CCN(CCC(=O)N2c3ccccc3Sc3ccc(C(F)(F)F)cc32)CC1 | -4.2 | ? | -24.2 | -7.0 | 11.7 | -52.9*
O=c1[nH]c(CN2CCN(Cc3ccccc3)CC2)nc2scc(-c3ccccc3)c12 | -6.3 | -6.7% | -41.2 | 9.6 | 6.7 | -82.0*
O=C(c1ccccc1)C1CCN(C(=O)c2ccco2)CC1 | -3.0 | 3.5% | 2.6 | 59.2* | 2.2 | -2.5
Cc1cc(C)cc(N(CC(=O)NCc2ccccc2Cl)S(=O)(=O)c2c(C)noc2C)c1 | -13.6 | / | 0.4 | 3.5 | 0.5 | /
CN1CCC(OC(c2ccccc2)c2ccc(Cl)cc2)C1 (centres undefined) | / | / | -17.2 | / | / | -73.7*
COc1cccc(N2CCN(c3ncnc4c3c(-c3ccccc3)cn4-c3ccc(F)cc3)CC2)c1 | 13.5 | -7.0% | -2.4 | -1.1 | 1.0 | /
O=C(OCC(=O)c1cccs1)c1ccc(NC(=O)c2ccco2)cc1 | -33.0* | ? | -7.3 | -9.6 | 7.2 | 28.1
O=C(Nc1nc2n(n1)C(c1ccc(Cl)cc1)C=C(c1ccccc1)N2)c1ccco1 (centres undefined) | 2.5 | / | 3.5 | 0.1 | 0.8 | /
O=C(CNC(=O)c1ccc2ccccc2c1)OC(C(=O)Nc1cc(C(F)(F)F)ccc1Cl)c1ccccc1 (centres undefined) | 23.8 | / | / | 4.1 | 5.0 | /
CC(C)(C)c1cc(CN2CCN(CCO)CC2)cc(C(C)(C)C)c1O | 11.3 | ? | -32.6 | 0.8 | 5.3 | -81.8*
Cc1ccc(OCC(=O)Nc2ccc(S(=O)(=O)N3CCCC3)cc2)cc1 | 3.1 | 3.1% | 1.6 | 1.0 | 3.6 | 4.2
Cc1ccc2nc(NC(=O)CSc3[nH]c(=O)ncc3C)sc2c1 | 18.1 | ? | -1.7 | 5.7 | 3.2 | /
COc1ccc(OC)c(C(=O)CN2C(=O)N(c3ccc(C)cc3)S(=O)(=O)c3ccccc32)c1 | 3.7 | 1.7% | -9.6 | -1.2 | 6.8 | /
Cc1ccc(NC(=O)CN(C)C(=O)c2ccc(Cl)nc2)cc1 | -0.1 | -0.3% | -16.2 | -4.9 | 0.0 | -83.7*
O=C(CSc1ccsc1[N+](=O)[O-])N1CCN(c2ccccc2)CC1 | -31.1* | -3.0% | -11.4 | -9.6 | 0.1 | -28.1
O=C1NC[C@H](CCCCN2C[C@H](Cc3ccc(O)cc3)N(Cc3ccccc3)C(=O)C2=O)N(CCc2ccc(O)cc2)C1=O | / | / | 36.5* | / | / | -26.5
